# System: LXRb homodimer (NR concentration 270 nM)
# Experiment: PBM binding z-score (relative to random genomic background probes); higher = stronger binding; sequences stand for … in GC…GCGATTGACAGCGTAGAATGAAGG
# How it was run: (§1)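 Ligand-free nuclear receptor dimers were bound for 1 h to custom Agilent 4×180K protein-binding microarrays. Detection used antibodies against each partner (one per run). Binding z-scores rest on regression-normalized fluorescence, with random background probes as the reference.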
row,Sequence,PBM binding z-score
1,GCTTGGAGATCAAGGTTAAGAAAGACTAAGCTAA,-1.08
2,CCGAGTAGGTTATGGGGCATCCAGGCAACGGTGA,-0.509
3,CCTTACGGGTCACGAGGTTATAGCACGACGAGCG,-0.321
4,CCTCCTGGGCCAAAGGTCATTGATTCCAATGCTC,0.666
5,GATACCGGGTCAGCTAGAGGCCAGAGTATGGAAA,-1.03
6,AGAACGAGGGCACGCTGAGTTGACAGCAGAGTAG,-1.2
7,CGAATTAGGTCAGAACAGGACAGTGAAGGATGAT,0.086
8,CGAACTAGGTCATCGACAGGACAGTGAATAGTAA,-0.0443
9,ATCGAAAGGTCGAGGTGGGTATAGAGAAAGGGAA,0.942
10,TAGCCTAGGTCAGATCGGGCCACTATACGCTATA,-0.028
11,ACTCGGAGGACAAAGGTCAGACCTACGCCAGTGA,0.528
12,AGACCGAGGGCAATGAGTTGATAGCACGGGTGGC,-0.95
13,TGAACGAGGTTAAAGATCAGGGAACGTGGCGTCG,-0.0519
14,CCTAGTTAGTCAGGAGGTCACACACCGGATATGA,1.17
15,CAAACTAGGTCACGAAAGGTCCAAGTCGAATGAC,0.334
16,CAACCAAGGTGAACAAGGTCGTTGATTACTATTC,-0.212
17,AGAATGACGTTACCAAAGATCAGGGAAACGCTTG,-0.144
18,GCTGCTAGTTCAGGTTGGTCAGCTAACGGGTACG,-0.495
19,ACTCGGAGGACCAAGGTCAGAGCTACGCCAGTGA,-0.603
20,TAGCCTAGGTCATTCACGGGCCAGTATAGAAAGC,0.779

row,Sequence,PBM binding z-score
1,TAGCCTAGGTCATGCAGGGGCCAGTATAGAAAGC,-0.427
2,TCGAGTAGGATACCAATGGGGCATTCAGCTTTCT,-0.758
3,TCCTATAGGTAAACAGGTGAAAGTCCGTAAGTTA,-0.235
4,GCGACTGGGGCATCAGCCGGTTACCATAACTTAA,-1.65
5,CCTAGCAGGCCAATCTGCGTCACTCAAGGCTTGA,-0.0755
6,CGAACTAGGTCAAGGGCAGTGAATCTCCGCACGC,-0.428
7,ACTCGCAGGACAAAGGTCAGAGCTACGCCAGTGA,0.178
8,GATACACGGTCAGCTAGAGGCCAGAGTATGGAAA,-0.753
9,CCTAGCAGGCCCATCTGGGTCACTCAAGGCTTGA,-1.16
10,ATCTCTAGGTAAAAGTTCAGTGGATCCCGAGGAT,1.11
11,TCTTGTAGATCAAAGGTTATGAAAGCCGAAGCCT,0.156
12,CGTCCAAGGTCATAGGAGGTCCGTGAAGACAGAT,0.8
13,CCGACTGGGGCAAGGTTAGCATAACGCACAGCCA,-1.24
14,CGTCAAAGTTCAACTAAGGTAACGGAAAGCACGC,2.03
15,AACACAGGGTCACTAGGCCAGAGTAGGTACGAAT,0.661
16,GCTTGTAGATCAAGATTAAGAAAGACTAAGCTAA,-0.737
17,GCATAGAGGTAATACAAGGTGAAAGTCCGATTGT,-0.79
18,AGTCAAGGTTCACTAGGTAACGTAAGATTCAGCT,0.445
19,TCTTGTAGATCAATAGAGGTTAAGAATGTGCGCT,0.239
20,CCTATTAGTTGACCATAAGGGCTACCGAAGCTCG,0.649

# System: PPARa:RXRa (NR concentration 270 nM, RXRa partner concentration 90 nM)
# Experiment: as above
# How it was run: as §1
row,Sequence,PBM binding z-score
1,GCTTGGAGATCAAGGTTAAGAAAGACTAAGCTAA,1.57
2,CCGAGTAGGTTATGGGGCATCCAGGCAACGGTGA,2.36
3,CCTTACGGGTCACGAGGTTATAGCACGACGAGCG,5.94
4,CCTCCTGGGCCAAAGGTCATTGATTCCAATGCTC,5.6
5,GATACCGGGTCAGCTAGAGGCCAGAGTATGGAAA,3.5
6,AGAACGAGGGCACGCTGAGTTGACAGCAGAGTAG,2.46
7,CGAATTAGGTCAGAACAGGACAGTGAAGGATGAT,3.41
8,CGAACTAGGTCATCGACAGGACAGTGAATAGTAA,4.87
9,ATCGAAAGGTCGAGGTGGGTATAGAGAAAGGGAA,4.74
10,TAGCCTAGGTCAGATCGGGCCACTATACGCTATA,1.65
11,ACTCGGAGGACAAAGGTCAGACCTACGCCAGTGA,4.93
12,AGACCGAGGGCAATGAGTTGATAGCACGGGTGGC,0.375
13,TGAACGAGGTTAAAGATCAGGGAACGTGGCGTCG,4.05
14,CCTAGTTAGTCAGGAGGTCACACACCGGATATGA,4.29
15,CAAACTAGGTCACGAAAGGTCCAAGTCGAATGAC,5.45
16,CAACCAAGGTGAACAAGGTCGTTGATTACTATTC,2.67
17,AGAATGACGTTACCAAAGATCAGGGAAACGCTTG,-0.289
18,GCTGCTAGTTCAGGTTGGTCAGCTAACGGGTACG,-0.285
19,ACTCGGAGGACCAAGGTCAGAGCTACGCCAGTGA,1.79
20,TAGCCTAGGTCATTCACGGGCCAGTATAGAAAGC,3.36

row,Sequence,PBM binding z-score
1,TAGCCTAGGTCATGCAGGGGCCAGTATAGAAAGC,3.56
2,TCGAGTAGGATACCAATGGGGCATTCAGCTTTCT,-0.335
3,TCCTATAGGTAAACAGGTGAAAGTCCGTAAGTTA,2.07
4,GCGACTGGGGCATCAGCCGGTTACCATAACTTAA,0.18
5,CCTAGCAGGCCAATCTGCGTCACTCAAGGCTTGA,-0.332
6,CGAACTAGGTCAAGGGCAGTGAATCTCCGCACGC,4.64
7,ACTCGCAGGACAAAGGTCAGAGCTACGCCAGTGA,4.75
8,GATACACGGTCAGCTAGAGGCCAGAGTATGGAAA,-0.296
9,CCTAGCAGGCCCATCTGGGTCACTCAAGGCTTGA,1.7
10,ATCTCTAGGTAAAAGTTCAGTGGATCCCGAGGAT,4.09
11,TCTTGTAGATCAAAGGTTATGAAAGCCGAAGCCT,4.58
12,CGTCCAAGGTCATAGGAGGTCCGTGAAGACAGAT,5.61
13,CCGACTGGGGCAAGGTTAGCATAACGCACAGCCA,1.23
14,CGTCAAAGTTCAACTAAGGTAACGGAAAGCACGC,5.27
15,AACACAGGGTCACTAGGCCAGAGTAGGTACGAAT,5.75
16,GCTTGTAGATCAAGATTAAGAAAGACTAAGCTAA,-0.32
17,GCATAGAGGTAATACAAGGTGAAAGTCCGATTGT,1.51
18,AGTCAAGGTTCACTAGGTAACGTAAGATTCAGCT,3.59
19,TCTTGTAGATCAATAGAGGTTAAGAATGTGCGCT,1.91
20,CCTATTAGTTGACCATAAGGGCTACCGAAGCTCG,-0.0868

# — the supplement of paper PMC6555819
